This is an account of results in PubChem BioAssay.

Assay [1] deals with Albumin (Bos taurus) (UniProt P02769). The experiment in a line: compounds binding labelled BSA control protein – biochemical, small-molecule microarray, Alexa647 label, 635/667 nm fluorescence, artefact control for SMM control protein annotation, profiling panel (AID 1118).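 Note: score merges 667 nm emission intensity and signal-to-noise per printed compound spot.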 The conditions noted are these: BSA-A647 binding, fluorescence 635 nm, higher = more signal.
Albumin (Bos taurus), sequence (P02769 whole entry, looked up): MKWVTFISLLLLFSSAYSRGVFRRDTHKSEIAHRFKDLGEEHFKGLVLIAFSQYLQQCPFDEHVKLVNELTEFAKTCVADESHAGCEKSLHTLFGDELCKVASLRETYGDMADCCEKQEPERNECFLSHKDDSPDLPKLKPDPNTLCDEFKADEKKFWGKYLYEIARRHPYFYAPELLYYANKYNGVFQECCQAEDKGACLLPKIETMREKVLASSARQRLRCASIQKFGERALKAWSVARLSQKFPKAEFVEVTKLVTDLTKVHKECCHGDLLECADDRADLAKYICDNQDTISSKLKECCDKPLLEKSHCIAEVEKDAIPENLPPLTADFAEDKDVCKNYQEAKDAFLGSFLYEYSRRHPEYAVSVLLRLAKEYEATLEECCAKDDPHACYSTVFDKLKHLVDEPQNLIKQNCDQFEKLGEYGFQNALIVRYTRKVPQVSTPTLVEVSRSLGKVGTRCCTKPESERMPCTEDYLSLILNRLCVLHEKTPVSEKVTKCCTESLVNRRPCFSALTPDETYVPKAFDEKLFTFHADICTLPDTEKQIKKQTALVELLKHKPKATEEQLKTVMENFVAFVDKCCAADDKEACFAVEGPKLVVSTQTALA
A short description of assay [2]: probe aXIP binding to arrayed compounds – biochemical, NeuroSMM set, 635/667 nm fluorescence, primary screen (AID 1119).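 Note: probe is the protein aXip251-270 applied at 1 µg/mL to compound-printed slides; binding of probe to printed compounds measured as 667 nm fluorescence plus signal to noise.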 The conditions noted are these: small-molecule microarray, higher = more signal, called active from +8 up or from −8 down.
Assay [3] in a line: probe aNOTCH3 binding on compound microarray – biochemical, small-molecule microarray, 635/667 nm fluorescence, primary screen (AID 1120).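 Note: probe is a biotin-tagged antibody raised against NOTCH3 rather than NOTCH3 protein; score merges spot fluorescence near 667 nm with spot signal to noise.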 The conditions noted are these: higher = more signal.
Assay [4] is described as follows: probe aNOTCH2 binding on compound microarray – biochemical, small-molecule microarray, 635/667 nm fluorescence, primary screen (AID 1121).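 Note: score merges feature fluorescence read at 667 nm with its signal to noise.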 The conditions noted are these: higher = more signal.
In assay [5] the target is Carbonic anhydrase 2 (Homo sapiens) (UniProt P00918). The experiment in a line: compounds binding carbonic anhydrase 2 – biochemical, small-molecule microarray, Alexa647-labelled CAII, profiling panel (AID 1122). The conditions noted are these: CAII-A647 binding fluorescence, higher = more signal.
Assay [6] in a line: COS7 lysate on small-molecule microarray, probe aHis, 635 nm (AID 1123).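 Note: z-score combines 667nm fluorescence intensity with signal-to-noise per printed compound spot.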 The conditions noted are these: COS7 cell lysate, fluorescence, higher = more signal.
The nature of assay [7]: probe aLAP1 signal on lysate-treated microarray – cell lysate, small-molecule microarray, COS7 lysate, primary screen (AID 1124).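 Note: lysate comes from COS7 cells expressing LAP1 and is applied at 0.3 µg/mL; score merges spot fluorescence near 667 nm with signal-to-noise over triplicate slides.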 The conditions noted are these: probe aLAP1, fluorescence, higher = more signal.
The test system of assay [8] is Sam68 (KHDRBS1). The experiment in a line: compounds binding KHDRBS1 protein – biochemical, small-molecule microarray, 635 nm fluorescence, primary screen (AID 1125).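 Note: score merges 667 nm channel intensity with signal to noise over triplicate slides.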 The conditions noted are these: higher = more signal.
The subject of assay [9] is Chordin-like protein 2 (CHRDL2). As to the kind of experiment: compounds binding chordin-like 2 – biochemical, small-molecule microarray, 635 nm fluorescence, primary screen (AID 1126).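 Note: printed compound slides probed with Chrdl2 protein at 4 µg/mL for 1 h at 4 C; score merges 667 nm emission intensity with signal to noise over three replicate slides.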 The conditions noted are these: fluorescence 635 nm, higher = more signal.
The target of assay [10] is Concanavalin-A (Canavalia ensiformis) (UniProt P02866). The experiment in a line: compounds binding concanavalin A lectin – biochemical, small-molecule microarray, Alexa647 label, 635 nm, artefact control for SMM control protein annotation, primary screen (AID 1127).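 Note: z combines 667 nm emission intensity with signal-to-noise across three replicate slides.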 The conditions noted are these: ConA-A647 binding fluorescence, higher = more signal.
Concanavalin-A (Canavalia ensiformis), sequence (P02866 whole entry, looked up): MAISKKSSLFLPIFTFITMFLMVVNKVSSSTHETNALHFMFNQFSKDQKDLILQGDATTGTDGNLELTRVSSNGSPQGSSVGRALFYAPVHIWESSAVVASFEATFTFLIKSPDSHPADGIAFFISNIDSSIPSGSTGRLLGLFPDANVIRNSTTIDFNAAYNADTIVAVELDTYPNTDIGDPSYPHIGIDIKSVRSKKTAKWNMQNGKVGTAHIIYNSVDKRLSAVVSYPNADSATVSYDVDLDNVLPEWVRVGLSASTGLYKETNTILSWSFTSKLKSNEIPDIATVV
Assay [11] in a line: compounds binding Alexa647 anti-His antibody – biochemical, small-molecule microarray, 635 nm fluorescence, artefact control for SMM control protein annotation, primary screen (AID 1128).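 Note: score merges feature fluorescence with signal-to-noise for each printed compound spot.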 The conditions noted are these: higher = more signal.
Assay [12] concerns Human papillomavirus type 1a E7 protein (residues 1-88). The experiment in a line: HPV1a E7 small-molecule binders, primary screen, biochemical, small-molecule microarray, residues 1-88, 635 nm (AID 1129). The conditions noted are these: small-molecule microarray binding, fluorescence 635 nm; higher = more signal.
In assay [13] the target is Focal adhesion kinase 1 (Homo sapiens) (UniProt Q05397). As to the kind of experiment: PTK2 protein binding on printed compound slides – biochemical, small-molecule microarray, 635/667 nm fluorescence, BSA, DTT, primary screen (AID 1130).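 Note: composite of spot emission at 667 nm and signal to noise over triplicate slides.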 The conditions noted are these: 635 nm fluorescence, higher = more signal.
Focal adhesion kinase 1 (Homo sapiens), sequence (Q05397 whole entry, looked up): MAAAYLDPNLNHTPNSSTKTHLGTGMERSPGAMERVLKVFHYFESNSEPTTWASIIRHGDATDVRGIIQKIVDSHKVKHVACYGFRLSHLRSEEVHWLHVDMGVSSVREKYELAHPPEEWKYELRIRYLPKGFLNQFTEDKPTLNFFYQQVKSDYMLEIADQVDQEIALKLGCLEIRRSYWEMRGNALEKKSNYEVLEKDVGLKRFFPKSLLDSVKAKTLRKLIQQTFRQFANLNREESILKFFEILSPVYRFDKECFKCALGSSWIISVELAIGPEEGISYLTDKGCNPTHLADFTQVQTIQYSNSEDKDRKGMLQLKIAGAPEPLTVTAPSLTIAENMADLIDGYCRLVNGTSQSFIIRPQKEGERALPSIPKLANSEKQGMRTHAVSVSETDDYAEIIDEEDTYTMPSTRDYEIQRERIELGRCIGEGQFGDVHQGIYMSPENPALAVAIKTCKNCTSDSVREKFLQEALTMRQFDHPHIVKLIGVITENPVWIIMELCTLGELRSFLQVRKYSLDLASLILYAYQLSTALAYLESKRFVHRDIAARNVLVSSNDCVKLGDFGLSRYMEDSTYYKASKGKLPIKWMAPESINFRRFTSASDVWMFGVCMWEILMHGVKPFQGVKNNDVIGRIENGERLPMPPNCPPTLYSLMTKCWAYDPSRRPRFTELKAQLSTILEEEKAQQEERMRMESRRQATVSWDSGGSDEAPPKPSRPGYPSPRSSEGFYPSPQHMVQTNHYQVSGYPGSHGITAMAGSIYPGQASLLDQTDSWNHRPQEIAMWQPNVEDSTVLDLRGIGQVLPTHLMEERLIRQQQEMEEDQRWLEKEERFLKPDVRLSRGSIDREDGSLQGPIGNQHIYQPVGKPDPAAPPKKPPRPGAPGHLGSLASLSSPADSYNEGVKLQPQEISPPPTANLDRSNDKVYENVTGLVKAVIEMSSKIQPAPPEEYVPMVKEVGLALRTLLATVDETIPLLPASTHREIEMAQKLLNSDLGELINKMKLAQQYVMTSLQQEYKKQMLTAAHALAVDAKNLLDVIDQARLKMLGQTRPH
Assay [14] has as its system Fibrinogen (Alexa647-labelled). As to the kind of experiment: Alexa647-fibrinogen binding to printed small molecules – biochemical, small-molecule microarray, 635/667 nm fluorescence, artefact control for SMM control-protein annotation, profiling panel (AID 1131).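 Note: z-score merges 667 nm fluorescence with per-spot signal-to-noise over triplicate slides.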 The conditions noted are these: fibrinogen-A647 binding fluorescence, higher = more signal.
The target in assay [15] is Follistatin (Homo sapiens) (UniProt P19883). The experiment in a line: FST protein binding to printed compounds – biochemical, small-molecule microarray, 635/667 nm fluorescence, primary screen (AID 1132). The conditions noted are these: 635 nm fluorescence, higher = more signal.
Follistatin (Homo sapiens), sequence (P19883 whole entry, looked up): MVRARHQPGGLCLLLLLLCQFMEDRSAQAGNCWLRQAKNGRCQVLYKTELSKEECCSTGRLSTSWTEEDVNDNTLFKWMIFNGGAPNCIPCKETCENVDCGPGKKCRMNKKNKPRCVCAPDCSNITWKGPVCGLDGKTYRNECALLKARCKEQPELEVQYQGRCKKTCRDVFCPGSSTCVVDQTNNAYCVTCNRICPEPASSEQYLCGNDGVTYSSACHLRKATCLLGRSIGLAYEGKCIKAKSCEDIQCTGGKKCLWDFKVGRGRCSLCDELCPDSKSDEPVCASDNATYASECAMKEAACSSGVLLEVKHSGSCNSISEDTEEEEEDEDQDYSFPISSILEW
Assay [16] deals with Fibroblast growth factor 2 (Homo sapiens) (UniProt P09038). As to the kind of experiment: basic fibroblast growth factor binding to printed compounds – biochemical, small-molecule microarray, 635/667 nm fluorescence, primary screen (AID 1133). The conditions noted are these: FGF2, fluorescence 635/667, higher = more signal.
Fibroblast growth factor 2 (Homo sapiens), sequence (P09038 whole entry, looked up): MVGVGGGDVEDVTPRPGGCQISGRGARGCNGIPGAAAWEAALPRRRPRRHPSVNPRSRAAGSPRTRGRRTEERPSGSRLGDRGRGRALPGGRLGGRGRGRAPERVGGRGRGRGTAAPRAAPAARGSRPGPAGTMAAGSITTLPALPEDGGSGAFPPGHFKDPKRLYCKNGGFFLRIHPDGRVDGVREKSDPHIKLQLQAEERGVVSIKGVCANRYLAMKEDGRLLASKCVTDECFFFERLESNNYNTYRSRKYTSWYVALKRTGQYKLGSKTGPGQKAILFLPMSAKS
Assay [17] can be described thus: JC-1 mitochondrial potential readout, lung cancer cells – cell-based, A549, JC-1 fluorescence, basal, 24 h, 100 nL, profiling panel (AID 1138).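 Note: A549 lung adenocarcinoma cells under basal conditions with no added stimulus; test concentration not given here.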 The conditions noted are these: higher = more signal.
Assay [18] has as its system Lefty1. As to the kind of experiment: Lefty1 protein binding to printed compounds – biochemical, small-molecule microarray, 635/667 nm fluorescence, primary screen (AID 1139). The conditions noted are these: fluorescence 635/667, higher = more signal.
The subject of assay [19] is wheat germ agglutinin (Triticum aestivum), Alexa647-labelled. As to the kind of experiment: Alexa647-WGA lectin binding to printed small molecules – biochemical, small-molecule microarray, 635/667 nm fluorescence, artefact control for SMM control-protein annotation, profiling panel (AID 1140).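 Note: score merges 667 nm feature emission with signal to noise over triplicate slides.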 The conditions noted are these: WGA-A647 binding, 635 nm fluorescence, higher = more signal.

For assay [20], the target named is Luciferin 4-monooxygenase (Photinus pyralis) (UniProt P08659). As to the kind of experiment: inhibition of purified Photinus pyralis luciferase – biochemical, luminescence, purified enzyme, 2006 set, primary screen (AID 1141).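 Note: cell-free assay with purified firefly luciferase at 100 ng per well in PBS; test concentration not given here.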 The conditions noted are these: purified firefly luciferase, SteadyGlo luminescence, 30 min; higher = more signal, called active from +8 up or from −8 down.
Luciferin 4-monooxygenase (Photinus pyralis), sequence (P08659 whole entry, looked up): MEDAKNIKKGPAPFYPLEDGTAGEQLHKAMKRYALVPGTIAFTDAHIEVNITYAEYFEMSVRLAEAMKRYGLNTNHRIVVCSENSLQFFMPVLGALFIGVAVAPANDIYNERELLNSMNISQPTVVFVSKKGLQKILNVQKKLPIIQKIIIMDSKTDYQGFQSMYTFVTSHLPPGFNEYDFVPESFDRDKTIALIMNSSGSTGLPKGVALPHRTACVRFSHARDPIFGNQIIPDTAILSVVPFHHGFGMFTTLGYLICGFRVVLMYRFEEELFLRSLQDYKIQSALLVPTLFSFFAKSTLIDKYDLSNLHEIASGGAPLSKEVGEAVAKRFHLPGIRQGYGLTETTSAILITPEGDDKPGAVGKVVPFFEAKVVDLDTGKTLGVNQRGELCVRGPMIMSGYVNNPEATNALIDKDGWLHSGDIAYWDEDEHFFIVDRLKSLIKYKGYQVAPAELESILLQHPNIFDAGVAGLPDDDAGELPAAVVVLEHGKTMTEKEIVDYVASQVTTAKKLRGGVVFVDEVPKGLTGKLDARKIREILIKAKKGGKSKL

Activity calls are given as the source filed them.

As to `O=C1[C@H]2[C@H]3[C@H](O)[C@H](O)CC(=NO[C@@H]4O[C@H](CO)[C@@H](O)[C@H](O)[C@H]4O)[C@@H]3CC[C@H]2C(=O)N1c1ccc(F)cc1F`, the composite z-score in [1] is 0.241; in assay [3] it was -0.0612; in [4] it was -0.104; in assay [5] it was -0.0947; in assay [6], -0.0596; in assay [7], 0. The composite z-score is 0.465 in [8]; 0.426 in assay [9]; 0.262 in assay [10]; 0.537 in assay [11]; 0.534 in assay [12]; -0.33 in [13]. The composite z-score in assay [14] came out at 0.273; in [15], 0.438; in assay [16] it was 0.209; in assay [18], 0.386; in assay [19], 0.0553. In [2], the composite Z-score is -0.836 (inactive). Moreover, the z-score in assay [17] was 0.242; in assay [20], 0.523 (inactive).

For `O=C1C[C@@H](O)[C@@H](O)[C@@H]2[C@@H]3C(=O)N(c4ccc(F)cc4F)C(=O)[C@@H]3CC[C@@H]12`, the composite z-score was 0.129 in assay [1]; -0.0631 in [3]; -0.118 in assay [4]; 0.234 in assay [5]; -0.344 in assay [6]; 0.495 in [7]. In addition, the composite z-score was 0.236 in assay [8]; 0.65 in assay [9]; -0.397 in assay [10]; 0.408 in assay [11]; 0.709 in [12]; -0.246 in [13]. The composite z-score in assay [14] is -0.518; in assay [15] it was 0.312; in [16], 0.294; in assay [18] it was 0.379; in assay [19] it was 0.044. Also, the composite Z-score in assay [2] was -0.521 (inactive). Besides, the z-score in assay [17] was 0.245; in assay [20] it was -0.9 (inactive).

On to `COC(=O)C1=CCC(c2cccc(Cl)c2)O1` (stereo not given), for which the composite z-score in assay [1] is 0.431; in [3], -0.112; in assay [4], -0.0907; in assay [5], 0.483; in assay [6], -0.21; in [7], -0.201. For the same compound, the composite z-score is 0.137 in assay [8]; -0.667 in [9]; 0.247 in assay [10]; 0.192 in assay [11]; 0.24 in assay [12]; -0.126 in [13]. Further, the composite z-score in [14] was 0.346; in assay [15] it was -0.399; in [16], -0.473; in assay [18], -0.319; in assay [19], -0.455. Besides, the composite Z-score in assay [2] was 0.0018 (inactive). The figures for the z-score in [17] and in [20] were -0.816 and 1.74 (inactive), respectively.

Consider `CC(C)NC(=O)[C@@]1(c2ccc([N+](=O)[O-])cc2)CC(=O)N(CC23CC4CC(CC(C4)C2)C3)[C@@H]1c1ccc(CO)cc1I`, for which the composite z-score was -0.0212 in assay [1]; 0.299 in assay [3]; 0.23 in assay [4]; 0.241 in assay [5]; 0.997 in assay [6]; 1.04 in [7]. The composite z-score in [8] came to 1.27; in [9], 0.111; in [10], 0.93; in assay [11] it was 0.0833; in [12], 1.14; in assay [13], 0.457. The composite z-score in assay [14] was -0.206; in [15] it was 1.06; in assay [16] it was 0.444; in assay [18], -0.167; in assay [19] it was 0.403. In addition, in assay [2], the composite Z-score is 0.567 (inactive). In addition, the z-score was 1.01 in assay [17] and 0.355 (inactive) in assay [20].

For the compound `COC(=O)[C@H](C)NC(=O)[C@@H](C)CO`, the composite z-score is 0.802 in assay [1]; -0.105 in assay [3]; -0.103 in [4]; 0.516 in [5]; 1.15 in [6]; 0.531 in [7]. For the same compound, the composite z-score in assay [8] was found to be 1.03; in assay [9], 0.0899; in [10] it was 0.907; in assay [11], 0.548; in assay [12], 1.2; in [13] it was 0.48. Also, the composite z-score in assay [14] worked out at 0.941; in assay [15] it was 0.252; in [16], 0.108; in assay [18], 0.602; in assay [19], 1. Further, the composite Z-score in [2] is 0.292 (inactive). Moreover, the z-score in [17] was -1.08; in assay [20], 0.877 (inactive).
